Hits are enriched below; roughly 3% of the tested compounds scored in any of these assays.
PPC-1+TRAIL kill: compounds killing PPC-1 cancer cells with TRAIL present, primary screen, TRAIL potentiator project, ATPLite luminescence, uHTS | PPC-1 cells + TRAIL, ATPLite viability luminescence | cell killing (% activity), % at 4 µM or 5 µM | 220,000 tested, 0.41% active | AID 1443, 2008;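 active = cell killing above 50% in the first pass at 4 µM, then a duplicate retest at 5 µM averaging 50% or more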
SENP7 inh: SENP7 protease inhibitors, primary screen, biochemical, luminescence, uHTS; Sentrin-specific protease 7 (Homo sapiens), Q9BQF6; 330,000 tested, 1.5% active; inhibition, % at 5 µM; recombinant SENP7, Z-RLRGG-aminoluciferin luminescence, 40 min;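 active = inhibition above about 50% at the single test dose, limit read from the data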
Target sequence (Q9BQF6 706-1050 limits assumed): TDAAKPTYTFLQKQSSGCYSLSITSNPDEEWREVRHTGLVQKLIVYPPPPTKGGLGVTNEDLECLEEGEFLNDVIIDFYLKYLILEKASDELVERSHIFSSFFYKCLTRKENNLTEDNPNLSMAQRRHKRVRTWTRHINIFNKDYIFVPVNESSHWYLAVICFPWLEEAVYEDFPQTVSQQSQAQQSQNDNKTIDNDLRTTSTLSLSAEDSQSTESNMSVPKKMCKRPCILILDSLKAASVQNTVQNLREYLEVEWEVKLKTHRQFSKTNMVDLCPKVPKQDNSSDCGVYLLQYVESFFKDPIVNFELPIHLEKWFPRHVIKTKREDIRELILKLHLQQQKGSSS
C8 TRAIL sens: viability loss with TRAIL in NB7+C8 cells, primary screen, TRAIL sensitizer project, cell-based, ATPlite luminescence; inhibition (viability loss, TRAIL sensitization), % at 10 µM; 360,000 tested, 1% active; AID 624354, 2012;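 active = compounds causing at least 50% loss of cell viability in the single-dose screen, relative to plate controls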
SENP8 block-1: human SENP8 protease inhibitors, primary screen, biochemical, fluorescence, Nedd8 protein substrate, uHTS | Sentrin-specific protease 8 (Homo sapiens), Q96LD8 | recombinant SENP8 | inhibition, % at 20 µM | 360,000 tested, 0.64% active | AID 602440, 2012; in the data active = inhibition mostly above about 40%, no sharp cut-off; inactive = mostly below about 27%
SENP6 block: SENP6 protease inhibitors, primary screen, biochemical, luminescence, uHTS | AID 2599, 2010 | Sentrin-specific protease 6 (Homo sapiens), Q9GZR1 | 330,000 tested, 1.8% active | Recombinant SENP6 catalytic domain, aminoluciferin luminescence | inhibition, % at 10 µM;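 active = inhibition above about 50% at the single tested dose, limit read from the data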
SENP8 block-2: SENP8 protease inhibitors, primary screen, biochemical, luminescence | Sentrin-specific protease 8 (Homo sapiens), Q96LD8 | purified SENP8, Z-RLRGG-aminoluciferin cleavage | inhibition, % at 10 µM | 330,000 tested, 1.2% active | AID 2540, 2010; in the data active = inhibition above about 50%
SENP8 conf: SENP8 protease inhibitors, retest, confirmation, biochemical, luminescence, single concentration. shares compounds with SENP7 inh. Recombinant SENP8, Z-RLRGG-aminoluciferin luminescence, 60 min. inhibition, % at 12.5 µM. 6,200 tested, 40% active. AID 488912, 2010;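 active = mean inhibition across replicates above about 50%, limit read from the data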
SENP6 confirm: SENP6 protease inhibitors, confirmation, biochemical, luminescence, single concentration; shares compounds with SENP7 inh; recombinant SENP6, Z-RLRGG-aminoluciferin luminescence; inhibition, % at 12.5 µM; 6,200 tested, 58% active; AID 488915, 2010
SENP7 conf: SENP7 protease inhibitors, retest, confirmation, biochemical, luminescence, single concentration; shares compounds with SENP7 inh; recombinant SENP7, Z-RLRGG-aminoluciferin luminescence, 40 min; inhibition, % at 12.5 µM; 6,200 tested, 69% active; AID 488917, 2010
Casp3 SENP sel: caspase-3 protease inhibitors, confirmation, selectivity assay for SENP inhibitor project, biochemical, single concentration; purified caspase-3, Z-DEVD-aminoluciferin luminescence, 60 min; shares compounds with SENP7 inh; inhibition, % at 12.5 µM; 6,200 tested, 60% active;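 active = mean inhibition above about 50%, limit read from the data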
Target sequence (P42574 28-227 limits assumed): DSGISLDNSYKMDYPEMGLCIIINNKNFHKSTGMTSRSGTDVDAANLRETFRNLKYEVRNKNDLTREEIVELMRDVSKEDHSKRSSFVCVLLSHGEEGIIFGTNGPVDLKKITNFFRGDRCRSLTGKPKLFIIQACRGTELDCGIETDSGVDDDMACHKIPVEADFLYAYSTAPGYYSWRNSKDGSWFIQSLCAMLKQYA
Luc interf: interferes with luciferase luminescence in SENP counter-screen | inhibition, % at 12.5 µM | AID 488919 | Pre-incubated SENP8/Z-RLRGG-aminoluciferin, luciferase luminescence interference | 6,200 tested, 39% active | shares compounds with SENP7 inh;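 active = mean inhibition above about 50% when retested at one dose, limit read from the data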
Of the large screens only hits and unclear results are named; the others gave an inactive call (follow-up assays come after a bar, where shown).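 Rule for the calls, unless noted: active = mean inhibition above about 50% in the one-dose retest (limit read from the data); inactive = the rest.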

Cc1cc(C)c(O)c(-c2cc(C(=O)Nc3cccnc3)[nH]n2)c1	SENP6 block 68 | SENP8 conf inactive | SENP6 confirm inactive | SENP7 conf 73 | Casp3 SENP sel inactive | Luc interf inactive
Cc1cc(NC(=O)C2CCCCC2)nc2c1c(=O)oc1ccccc12	none
CC(C)CC1NC(=O)c2ccccc2-n2c1nc1ccc(F)cc1c2=O (centres undefined)	none (no result: PPC-1+TRAIL kill, C8 TRAIL sens, SENP8 block-1)
O=C(O)c1cccc(COc2ccc(CO)cc2Cl)c1	SENP7 inh 100.1, C8 TRAIL sens 66.8, SENP6 block 97.1, SENP8 block-2 96.3 | SENP8 conf 97.5 | SENP6 confirm 100.5 | SENP7 conf 103.6 | Casp3 SENP sel 98.4 | Luc interf 98.8
COc1ccccc1N/C=C/c1onc(C)c1[N+](=O)[O-]	SENP7 inh 98.6, SENP6 block 98.8, SENP8 block-2 95.7 | SENP8 conf 83.9 | SENP6 confirm 95.2 | SENP7 conf 96.2 | Casp3 SENP sel 91.9 | Luc interf inactive
COc1ccc(Cl)cc1-c1nc(-c2ccc(NC(=O)c3cccs3)cc2)no1	none
O=C1CC(C(=O)N2CCN(S(=O)(=O)c3cccc(F)c3)CC2)CN1Cc1ccccc1Cl (centres undefined)	none (no result: PPC-1+TRAIL kill)
Cc1cccnc1Nc1nc(-c2ccc(F)cc2)cs1	SENP7 inh 93, SENP6 block 92, SENP8 block-2 89 (no result: PPC-1+TRAIL kill) | SENP8 conf 89 | SENP6 confirm 93 | SENP7 conf 101 | Casp3 SENP sel 74 | Luc interf 53
Nc1nonc1C(=O)OCC(=O)c1ccc(Cl)cc1	none
CCOC(=O)C1CCN(c2ccc(-c3cccs3)nn2)CC1	SENP7 inh 95, SENP6 block 96, SENP8 block-2 91 (no result: PPC-1+TRAIL kill) | SENP8 conf 94 | SENP6 confirm 94 | SENP7 conf 100 | Casp3 SENP sel 96 | Luc interf 90
C=C(C)c1sc(-c2ccc(Cl)cc2)nc1C	SENP6 block 70 (no result: PPC-1+TRAIL kill) | SENP8 conf inactive | SENP6 confirm inactive | SENP7 conf 85 | Casp3 SENP sel inactive | Luc interf inactive
CCOc1cccc(C=NNc2ccc(S(=O)(=O)Nc3ccccc3C(=O)O)cc2[N+](=O)[O-])c1O	none (no result: PPC-1+TRAIL kill)
CCOc1cccc(CNCCSc2nnnn2C)c1	none
N/C(=N/OC(=O)c1ccccc1F)c1nonc1N	SENP7 inh 98.1, SENP6 block 97.8, SENP8 block-2 93.2 | SENP8 conf 94.8 | SENP6 confirm 95.3 | SENP7 conf 101.3 | Casp3 SENP sel 96.6 | Luc interf 95.5
c1ccc(-c2ccccc2-c2nc(-c3cccnc3)no2)cc1	none
Fc1ccc(-n2nnc(-c3nccs3)n2)cc1	SENP7 inh 91, SENP6 block 88, SENP8 block-2 87 | SENP8 conf 88 | SENP6 confirm 92 | SENP7 conf 100 | Casp3 SENP sel 96 | Luc interf 67
O=C(Cc1nc2ccccc2s1)c1ccc(O)cc1O	none (no result: C8 TRAIL sens, SENP8 block-1)
O=C(Nc1ccccn1)c1ccc2c(c1)OCCO2	SENP7 inh 79.6, C8 TRAIL sens 55.6, SENP8 block-2 61.5 (no result: PPC-1+TRAIL kill) | SENP8 conf inactive | SENP6 confirm 69.7 | SENP7 conf 92.0 | Casp3 SENP sel 88.9 | Luc interf 71.7
O=C(Oc1ccc(-c2cnc3ccccc3n2)cc1)c1cc([N+](=O)[O-])ccc1Cl	SENP7 inh 77.7 | SENP8 conf inactive | SENP6 confirm inactive | SENP7 conf inactive | Casp3 SENP sel inactive | Luc interf inactive
CCOC(=O)c1cnc2c(C(=O)OCC)cnn2c1N	none
Cc1ccc(Cl)cc1NC(=O)CN1C(=O)COc2ccc(S(=O)(=O)N3CCOCC3)cc21	none (no result: PPC-1+TRAIL kill)
NC(=O)c1ccc(-c2noc(-c3cccc(Cl)c3)n2)cc1	SENP7 inh 58 (no result: PPC-1+TRAIL kill) | SENP8 conf inactive | SENP6 confirm inactive | SENP7 conf inactive | Casp3 SENP sel inactive | Luc interf inactive
O=C(O)C1CCCN(S(=O)(=O)c2ccc(-c3ccc(=O)[nH]n3)s2)C1 (centres undefined)	none (no result: PPC-1+TRAIL kill)
Cc1ccc(C)c(C(=O)COC(=O)C(C)N2C(=O)C3C4CCC(C4)C3C2=O)c1 (centres undefined)	none (no result: PPC-1+TRAIL kill)
O=C(COC(=O)c1ccc(F)c(S(=O)(=O)N2CCOCC2)c1)NCc1ccc(Cl)cc1	none (no result: PPC-1+TRAIL kill)
CN(C)S(=O)(=O)Oc1cccc(C(=O)Nc2cccc(Cl)c2)c1	SENP7 inh 89, SENP6 block 51, SENP8 block-2 76 | SENP8 conf 85 | SENP6 confirm 85 | SENP7 conf 97 | Casp3 SENP sel 69 | Luc interf 75
O=C1CC(/C=C/c2ccccc2)=Nc2ccccc2N1	SENP6 block 67 | SENP8 conf inactive | SENP6 confirm inactive | SENP7 conf 56 | Casp3 SENP sel inactive | Luc interf inactive
Fc1ccc(-n2nnc(-c3cccnc3Cl)n2)cc1	SENP7 inh 81, SENP6 block 74, SENP8 block-2 72 | SENP8 conf 73 | SENP6 confirm 75 | SENP7 conf 92 | Casp3 SENP sel 84 | Luc interf 74
COC(=O)C1CCN(C(=O)/C(C)=C\c2ccccc2)CC1	none (no result: PPC-1+TRAIL kill)
CCN(CC(=O)Nc1ccc2c(c1)OCCO2)CC(=O)Nc1ccc(C)c([N+](=O)[O-])c1	none (no result: PPC-1+TRAIL kill)
O=C(Nc1cccc(Cl)c1)c1ccc2ncsc2c1	SENP7 inh 62, SENP6 block 57 (no result: PPC-1+TRAIL kill) | SENP8 conf 60 | SENP6 confirm 60 | SENP7 conf 86 | Casp3 SENP sel 51 | Luc interf 68
C(=NN1CCCCCC1)c1cccc2ccccc12	none (no result: PPC-1+TRAIL kill, SENP7 inh, SENP6 block, SENP8 block-2)
Cn1c(O)c(N=NC(=O)CNC(=O)c2ccccc2)c2ccccc21	none (no result: PPC-1+TRAIL kill)
O=C(Nc1ccc2c(c1)OCO2)c1ccccn1	SENP7 inh 57.1, SENP6 block 65.6, SENP8 block-2 52.7 (no result: PPC-1+TRAIL kill) | SENP8 conf 71.3 | SENP6 confirm 71.0 | SENP7 conf 88.1 | Casp3 SENP sel 88.7 | Luc interf 73.2
